Screening data deposited in PubChem by NMMLSC.
Rac1 wt GTP bind: wildtype Rac1 GTP binding modulators, primary screen, biochemical, GST-Rac1 beads, flow cytometry, multiplex; GTP binding activity (% of control), % at 10 µM; Ras-related C3 botulinum toxin substrate 1 (Homo sapiens), P63000; actives 0.27% (n = 190,000); fluorescent GTP binding; actives lie on both sides; 0 = cold GTP competed, 100 = untreated;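 active means GTP binding activity at least 20 points away from the 100% control level, either lower or higher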
HRas wt GTP bind: modulators of GTP binding to HRas wildtype, primary screen, biochemical, bead-based flow cytometry, multiplex; GTP binding activity, % at 10 µM; actives 0.14% (n = 190,000); GTPase HRas (Homo sapiens), P01112; AID 759, 2007; GST-Ras wt beads, Bodipy-FL-GTP binding; actives lie on both sides;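 active means GTP binding activity at least 20% away from the 100% baseline, either lowered as inhibitor or raised as activator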;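 further: 0% = unlabeled GTP competition control and 100% = no-compound control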
Target sequence (P01112 whole entry, looked up): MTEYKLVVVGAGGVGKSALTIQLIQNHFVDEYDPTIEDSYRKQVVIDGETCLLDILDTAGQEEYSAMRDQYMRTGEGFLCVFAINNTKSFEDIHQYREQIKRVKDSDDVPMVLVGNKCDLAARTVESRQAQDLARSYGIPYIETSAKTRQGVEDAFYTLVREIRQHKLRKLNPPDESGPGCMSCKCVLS
Rac1 mut GTP: GTP binding modulators of activated mutant Rac1, primary screen, biochemical, bead-based flow cytometry, multiplex, fluorescent GTP; GST-Rac1 activated beads; actives lie on both sides; 100% means binding = to untreated wells; percent activity (GTP binding), % at 10 µM; actives 0.11% (n = 190,000); Ras-related C3 botulinum toxin substrate 1 (Homo sapiens), P63000;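 active means GTP binding at least 20 percentage points away from the 100% baseline, in either direction, so actives lie on both sides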
Cdc42 wt GTP: modulators of GTP binding to wildtype Cdc42, primary screen, biochemical, multiplex bead flow cytometry, Bodipy-GTP. Cell division control protein 42 homolog (Homo sapiens), P60953. GST-Cdc42 beads; actives lie on both sides. percent activity (GTP binding), % at 10 µM. actives 0.2% (n = 190,000);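 active means percent activity GTP binding at least 20 points away from the 100% baseline, either down as inhibitor or up as activator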;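 further: median bead fluorescence of bound Bodipy-FL-GTP at 100 nM; 0% = excess unlabeled GTP control and 100% = no compound control; below 100% means less GTP binding so inhibitor and above means activator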
Target sequence (P60953 whole entry, looked up): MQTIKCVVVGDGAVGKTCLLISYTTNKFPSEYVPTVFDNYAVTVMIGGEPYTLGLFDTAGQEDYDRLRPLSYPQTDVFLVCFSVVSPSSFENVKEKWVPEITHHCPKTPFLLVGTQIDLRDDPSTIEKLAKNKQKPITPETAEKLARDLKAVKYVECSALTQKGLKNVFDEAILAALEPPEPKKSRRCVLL
Rab2A wt mod: modulators of GTP binding to Rab2A wildtype, primary screen, biochemical, dog, bead-based flow cytometry, multiplex; Ras-related protein Rab-2A (Canis lupus familiaris), P61105; GST-Rab2 wt beads, Bodipy-GTP binding; GTP binding activity, % at 10 µM; actives 0.19% (n = 190,000);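 active means GTP binding activity at least 20 points away from 100%, either lowered or raised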;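 further: 0% = beads with excess unlabeled GTP and 100% = no-compound control corrected for plate trend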
Rab7 wt GTP bind: modulators of GTP binding to Rab7, primary screen, biochemical, wildtype, multiplex bead flow cytometry; Rab7 GTPase wild type (dog), Bodipy-FL-GTP binding; GST-Rab7 beads, fluorescent GTP binding; actives lie on both sides; untreated = 100%, excess cold GTP = 0%; GTP binding activity (percent of control), % at 10 µM; actives 0.055% (n = 190,000); AID 758, 2007;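 active means fluorescent GTP binding to Rab7 beads changed by at least 20 points from the 100% baseline, either direction, mostly lower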;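 further: median green fluorescence of bound Bodipy-FL-GTP per Rab7 bead population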
Starred values were filed as active, the others as inactive; [ ] = another dose, or the depositor's remark. A selection: hits, their analogues and other compounds. The true share with any hit is near 0.38%.

SMILES | Rac1 wt GTP bind | HRas wt GTP bind | Rac1 mut GTP | Cdc42 wt GTP | Rab2A wt mod | Rab7 wt GTP bind
O=S1(=O)N=C(N(CCO)/N=C/c2ccncc2)c2ccccc21 | 56* | 67* | 76* | 64* | 66* | 83
CCc1nnc(NC(=O)CSc2nc(-c3ccccc3)nc3ccccc23)s1 | 101 | 96 | 99 | 99 | 97 | 99
O=C(CN1C(=O)S/C(=C/c2ccncc2)C1=O)N1CCOCC1 | 103 | 97 | 100 | 99 | 95 | 98
Cc1ccccc1-c1ncc(CN2CCN(C3CCCCC3)C(CCO)C2)cn1 (stereo unspecified) | 101 | 101 | 98 | 102 | 99 | 104
c1ccc(-c2csc3ncnc(NCCCN4CCOCC4)c23)cc1 | 98 | 97 | 97 | 94 | 97 | 105
COc1ccc(CC(=O)Nc2ccc(C(=O)Nc3nccs3)cc2)cc1OC | 82 | 77* | 89 | 73* | 73* | 94
Cc1cc([N+](=O)[O-])ccc1N=Nc1c(N)[nH]n(-c2ccccc2)c1=O | 78* | 91 | 87 | 88 | 90 | 99
COc1ccc(-c2cc(C(F)(F)F)c3c(n2)sc2c(O)cc(=O)[nH]c23)c(OC)c1 | 80 | 80 | 89 | 89 | 78* | 93
Cc1ccccc1NC(=O)C1CCCN(S(=O)(=O)c2cccc3cccnc23)C1 (stereo unspecified) | 103 | 100 | 100 | 98 | 97 | 101
Cc1ccc(-n2[nH]c(C)c(C=Nc3ccc(Br)cn3)c2=O)cc1 | 101 | 98 | 95 | 100 | 97 | 105
COc1ccc(C(=O)Nc2cc(Cl)ccc2OC(=O)c2ccc(OC)cc2)cc1 | 96 | 98 | 96 | 96 | 96 | 97
COc1ccccc1NC(=O)CN(c1ccc(C)cc1)S(=O)(=O)c1c(C)n[nH]c1C | 103 | 99 | 99 | 98 | 98 | 94
C=CCSc1nc(N)c(C#N)c(-c2ccc(C)cc2)c1C#N | 78* | 85 | 86 | 78* | 87 | 94
Cc1nn(C)c(Sc2ccccc2N)c1[N+](=O)[O-] | 98 | 103 | 98 | 100 | 103 | 108
CCOc1cc(/C=N/Nc2nncc(-c3ccccc3)n2)ccc1O | 74* | 83 | 87 | 84 | 85 | 87
NC1=NC(=O)/C(=C\c2ccc(O)c([N+](=O)[O-])c2)S1 | 78* | 66* | 80 | 61* | 63* | 85
O=C(CSc1ccc2nnc(-c3ccc(F)cc3)n2n1)N1CCCc2ccccc21 | 97 | 91 | 95 | 95 | 93 | 93
CC(C)c1nc(SCC(=O)Nc2c[nH]c(=O)[nH]c2=O)c2cnn(-c3ccccc3)c2n1 | 95 | 97 | 95 | 95 | 97 | 101
COc1cc(/C=N/Nc2nnc3c(n2)[nH]c2ccccc23)ccc1O | 86 | 83 | 93 | 94 | 79* | 85
Cc1ccc(Nc2nnc(SCC(=O)NCCN3C(=O)CSC3=O)s2)cc1C | 94 | 94 | 96 | 97 | 93 | 95
O=C(O)/C=C\C(=O)Nc1cccc(C(=O)Nc2cccc(O)c2)c1 | 76* | 87 | 89 | 85 | 83 | 95
N#C/C(=C\c1ccc(-c2ccc(C(=O)O)cc2)o1)c1nc2ccccc2[nH]1 | 71* | 80 | 80 | 78* | 77* | 87
COc1c(C)cc(Br)cc1C(=O)O | 120*[activator] | 111 | 101 | 116 | 112 | 102
COc1cc2[nH]c(=S)nc(NCCc3ccc(C)cc3)c2cc1OC | 49* | 54* | 65* | 45* | 49* | 69*
Cc1oc2c(O)c(O)ccc2c(=O)c1-c1cnn(-c2ccccc2)c1 | 97 | 99 | 95 | 100 | 101 | 101
SMILES | Rac1 wt GTP bind | HRas wt GTP bind | Rac1 mut GTP | Cdc42 wt GTP | Rab2A wt mod | Rab7 wt GTP bind
COC(=O)/C=C/C(=O)Nc1cccnc1 | 103 | 99 | 99 | 101 | 101 | 96
COC(=O)c1cccc(NC(=O)c2nn(C)c(=O)c3ccccc23)c1 | 72* | 77* | 81 | 73* | 79* | 92
CNC(=O)C(C)NS(=O)(=O)c1ccc(F)cc1 (stereo unspecified) | 34* | 40* | 36* | 37* | 36* | 27*
CCOC(=O)c1c(CSc2ccccc2)n(C)c2cc(Br)c(OCC(O)CNC(CO)(CO)CO)cc12 (stereo unspecified) | 120*[activator] | 113 | 113 | 113 | 107 | 104
Cc1[nH]c2ccccc2c1C(=O)NS(=O)(=O)Nc1ccc(Cl)cc1 | 97 | 94 | 92 | 95 | 97 | 95
Cc1ccc(-n2c(=O)[nH]c3c(oc4ccccc43)c2=O)cc1 | 135*[activator] | 112 | 107 | 114 | 117 | 106
CCOC(=O)c1sc(NC(=O)CSc2nnc(Cc3ccccc3)o2)c(C#N)c1C | 81 | 83 | 76* | 85 | 78* | 83
CC(C)CN=Cc1c(O)c([N+](=O)[O-])cc2oc3c(c12)CCCC3 | 97 | 97 | 94 | 97 | 94 | 95
COc1ccc(/C=C2\CCCC3C2=NN(C(=O)c2scnc2C)C3c2ccc(OC)c(OC)c2)cc1OC (stereo unspecified) | 81 | 67* | 85 | 66* | 66* | 88
COc1ccc(N2CCN(C(=O)c3cccnc3SCc3cccc(Br)c3)CC2)cc1 | 103 | 98 | 98 | 97 | 96 | 95
Cc1ccc(-c2nnc3c4ccccc4c(C)nn23)cc1S(=O)(=O)N1CCN(CCO)CC1 | 88 | 85 | 95 | 82 | 79* | 86
S=C(NCc1ccccc1)N1CCn2cccc2C1c1cccnc1 (stereo unspecified) | 97 | 98 | 95 | 98 | 96 | 97
O=C1CC(C(=O)N2CCC(N3CCC(C(=O)NC4CC4)CC3)CC2)c2ccccc21 (stereo unspecified) | 96 | 96 | 93 | 92 | 97 | 103
COc1cccc(/C=N/Nc2ccc(C(=O)O)cc2)c1O | 97 | 95 | 97 | 96 | 94 | 96
COC(=O)c1cc(NC(=O)c2ccc(F)cc2)cc(C(=O)OC)c1 | 99 | 97 | 96 | 99 | 98 | 93
O=C(NC(=S)NCC1CCCO1)c1cccc([N+](=O)[O-])c1 (stereo unspecified) | 105 | 101 | 100 | 101 | 100 | 100
N=C1C(=O)OCC1c1ccccc1NC(=O)CN1CCOCC1 (stereo unspecified) | 101 | 100 | 101 | 103 | 100 | 93
